Screens from PubChem BioAssay.
RBX1-CUL1 inh: inhibitors of human ROC1-CUL1 ubiquitin ligase activity. P62877+Q13616. AID 1347404. 140,000 tested, 0.6% active. in vitro K48 di-Ub FRET, acceptor:donor ratio, 45 min. inhibition, % at 10 µM; in the data active means inhibition above about 25%
Target sequence (P62877 whole entry, looked up): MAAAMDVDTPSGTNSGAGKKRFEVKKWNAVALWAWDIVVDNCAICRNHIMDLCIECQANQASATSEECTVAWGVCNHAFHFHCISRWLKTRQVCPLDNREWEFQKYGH
Target sequence (Q13616 whole entry, looked up): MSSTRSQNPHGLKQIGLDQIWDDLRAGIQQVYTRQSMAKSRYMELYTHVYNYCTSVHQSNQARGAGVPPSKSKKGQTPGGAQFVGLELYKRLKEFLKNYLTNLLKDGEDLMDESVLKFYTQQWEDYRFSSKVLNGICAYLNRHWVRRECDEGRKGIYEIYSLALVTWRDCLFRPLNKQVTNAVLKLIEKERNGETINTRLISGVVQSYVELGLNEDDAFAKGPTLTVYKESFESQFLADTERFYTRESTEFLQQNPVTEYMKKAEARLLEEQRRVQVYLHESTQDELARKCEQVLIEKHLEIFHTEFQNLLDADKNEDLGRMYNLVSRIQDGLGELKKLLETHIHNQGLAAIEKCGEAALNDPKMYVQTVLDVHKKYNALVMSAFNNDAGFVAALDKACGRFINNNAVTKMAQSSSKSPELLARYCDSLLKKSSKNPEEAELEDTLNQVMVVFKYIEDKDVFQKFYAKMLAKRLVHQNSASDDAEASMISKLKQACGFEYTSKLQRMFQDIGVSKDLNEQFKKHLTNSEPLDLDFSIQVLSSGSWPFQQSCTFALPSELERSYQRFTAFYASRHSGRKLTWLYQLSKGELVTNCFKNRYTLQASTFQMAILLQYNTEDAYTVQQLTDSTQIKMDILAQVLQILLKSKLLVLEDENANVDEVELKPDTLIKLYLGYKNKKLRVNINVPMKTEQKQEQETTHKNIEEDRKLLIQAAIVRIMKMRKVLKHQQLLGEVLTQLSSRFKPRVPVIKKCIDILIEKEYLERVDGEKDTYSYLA
* marks the source's active call; other numbers are inactive results. The full list was thinned out, with hits kept by preference.

SMILES	RBX1-CUL1 inh
O=C(Nc1ccc(S(=O)(=O)Nc2ccc(Cl)nn2)cc1)c1ccc(COc2cc(Cl)ccc2Cl)o1	35.1*
Cc1nnc(SCc2ccc3c(c2)OCCO3)s1	-0.6
O=C(c1ccc(Cl)s1)N1CCN(Cc2ccc(F)cc2)CC1	8.8
COc1ccccc1C(=O)Nc1ccccc1O	9.3
COc1ccc(CCN(C)C(=O)c2cnn(-c3ncc4c(n3)-c3ccccc3CCC4)c2C)cc1OC	-9.0
O=S(=O)(Nc1ccc(O)c(Sc2ncn[nH]2)c1)c1ccccc1	-0.1
c1ccc(-c2cc(N3CCCCC3)ncn2)cc1	-4.3
O=C(COc1ccc(Br)cc1)N(c1ccccc1)C1C=CS(=O)(=O)C1 (configuration not stated)	2.4
O=C(O)CCSc1ncnc2ccccc12	8.2
COc1ccccc1/C=C1/SC(=S)N(CCCCCC(=O)O)C1=O	14.9
O=C(c1csc2ccccc12)N1CCN(C2CCCCC2)CC1	-4.9
O=C1NN(c2ccccc2)C(=O)/C1=C/c1cccc(OCc2ccc(Cl)c(Cl)c2)c1	6.7
Cc1ccc2oc(-c3cccc(NC(=O)c4oc5ccccc5c4C)c3)nc2c1	8.0
CCc1cc(C(=O)NNC(=S)NCC(C)C)cs1	-4.1
CCOC(=O)CNC(c1ccc2c(c1)OCO2)c1nnnn1C(c1ccccc1)c1ccccc1 (configuration not stated)	-9.0
O=C(Nc1nc2ccccc2s1)C(C(F)(F)F)C(F)(F)F	74.2*
COc1cccc(OC)c1C(=O)Oc1ccccc1O	-2.8
CC(=O)c1ccc2c(c1)C1C=CCC1C(c1cccc(Cl)c1Cl)N2 (configuration not stated)	2.2
O=C(N/N=C/c1cccc(Cl)c1Cl)c1ccc(O)c(O)c1	54.8*
COc1cc(C=C2C(=O)c3ccccc3C2=O)cc(Br)c1OCC(=O)O	76.3*
COc1ccccc1C(=O)N/N=C/c1c(O)c(Br)cc2oc3c(c12)CCCC3	3.5
COc1ccc(-n2c(C)c(C)n3c4c(=O)n(CCCO)c(=O)n(C)c4nc23)cc1	9.9
O=C(O)c1ccc(-c2ccc(CC3=NC(=O)N(Cc4ccccc4F)C3=O)o2)cc1Cl	2.6
C=CCn1c(SCC(=O)Nc2sc3c(c2C(=O)OC)CCCC3)nc2scc(-c3ccccc3)c2c1=O	-6.5
CCOC(=O)c1nnn2c1nc(Cl)c1ccccc12	79.0*
SMILES	RBX1-CUL1 inh
COc1cc(OC)c(C(=O)NC2CCCCC2)cc1OC	-5.0
COc1cc(CNCCSC)ccc1OCC(O)CN1CCCCCC1 (configuration not stated)	4.1
COc1ccc(NC(=O)C2CC2c2ccc(Cl)cc2)c(C)c1 (configuration not stated)	-0.5
COc1ccc(CCCN2C(=O)O[C@@H]3CN(c4cc(C)nc(N)n4)C[C@@H]32)cc1	6.0
COc1ccc2c(=O)c(=O)c2c1	71.7*
Cc1cc(/C=C2\C(=O)NC(=S)N(C)C2=O)c(C)n1-c1ccccc1F	2.4
CC1CCN(S(=O)(=O)c2ccc(NC(=S)NC(=O)C3CC3)cc2)CC1	-3.8
O=C1NN(c2ccc(F)cc2)C(=O)/C1=C/c1ccccc1O	2.1
Oc1ccc(NCc2ccccc2OCc2ccccc2Cl)cc1	-31.4
COc1ccc(C2C3=C(N=c4s/c(=C/c5ccc(C(=O)O)cc5)c(=O)n42)c2ccccc2CC3)cc1OC (configuration not stated)	91.7*
CCOc1ccc(/C=c2/sc3n(c2=O)C(c2cc(OC)ccc2OC)C2=C(N=3)c3ccccc3CC2)cc1 (configuration not stated)	6.6
Oc1ccc(NCc2ccccc2OCc2ccccc2F)cc1	9.9
O=C1OC(c2ccccc2)=N/C1=C/c1cccc(OC(=O)c2cccs2)c1	-1.8
COc1ccc(C(=O)CSc2nc(-c3ccccc3)c(-c3ccccc3)[nH]2)cc1	4.2
CCc1nnc(CN(C)C(=O)Nc2n[nH]c(-c3cccc(C)c3)n2)o1	0.3
Cc1ccc(NCC(O)CN2C(=O)c3ccccc3C2=O)cc1 (configuration not stated)	-0.6
c1ccc(-c2cc3ccc4cccc2n43)cc1	-1.3
C=CCN1C(=N)CC(=O)N=C1SCC(=O)Nc1ccccc1C(=O)OC	3.1
O=C1NN(c2ccccc2)C(=O)/C1=C/c1ccccc1OCc1ccc(Cl)c(Cl)c1	16.7
CCCc1ccc(C(=O)N2CCN(c3ccc(F)cc3)CC2)cc1	7.4
O=c1[nH]cc(I)cc1I	3.0
O=C(O)c1cccc(-c2ccc(/C=c3/sc4n(c3=O)C(c3cccc(F)c3)C3=C(N=4)c4ccccc4CC3)o2)c1 (configuration not stated)	72.9*
COc1cccc(CNC(=O)CCC2CCCN(C(=O)CNC(C)=O)C2)c1 (configuration not stated)	5.9
CCOC(=O)c1cc(C(=O)Nc2ccc(OC)c(OC)c2)nn1C	1.6
CCOc1c(Br)cc(/C=C2/C(=O)N(c3cccc(C(=O)O)c3)N=C2C)cc1OC	91.1*
SMILES	RBX1-CUL1 inh
COc1ccc(CSc2nc3ccccc3c(=O)n2-c2ccccc2)cc1[N+](=O)[O-]	-5.4
CN(Cc1n[nH]c2c1CCCCC2)C(=O)CC1(c2ccc(-c3ccccc3)cc2)CC(=O)N(C)C1=O (configuration not stated)	6.5
CCOc1ccccc1/C=C1\SC(=Nc2cccc(Cl)c2C)NC1=O	25.9*
O=C1N(Cc2cccc(F)c2F)CCCC1(O)CNC1CCC1 (configuration not stated)	-6.9
CCOc1cc(/C=C2\C(=O)NN(c3ccc(Cl)cc3)C2=O)cc(I)c1O	5.6
CC1=NOC(=O)/C1=C\c1ccc(-c2cc(Cl)ccc2Cl)o1	97.4*
Cc1ccc(-c2nn(-c3cc(Cl)ccc3[N+](=O)[O-])c(=O)c3ccccc23)c(C)c1	-1.0
CN1C(=O)C(=Cc2cc(Br)c(N(C)C)o2)C(=O)N(C)C1=O	0.0
CCN=C1CC=CC=C(C(=O)/C=C/c2ccc(C(F)(F)F)cc2)C1=O	-8.9
Cc1cc2ncn(S(=O)(=O)c3ccc([N+](=O)[O-])cc3)c2cc1C	-0.7
COCC(C)N1CCC(Oc2ccccc2C(=O)N2CCCCC2)CC1 (configuration not stated)	0.9
COc1cc(Br)c(OC(C)=O)c(/C=C/c2ccc3cccc(OC(C)=O)c3n2)c1	3.2
